IP6K1 inh: inhibitors of human IP6K1 | actives 0.81% (n = 140,000) | Q92551 | IP6K1 kinase, ADP-Glo luminescence, 2 h; hits give low values | activity change, % (series mostly up to about 58 µM); in the data active = activity change below about -25%; note: % is set by controls: 0 for no effect and ±100 for the full control effect
Target sequence (Q92551 whole entry, looked up): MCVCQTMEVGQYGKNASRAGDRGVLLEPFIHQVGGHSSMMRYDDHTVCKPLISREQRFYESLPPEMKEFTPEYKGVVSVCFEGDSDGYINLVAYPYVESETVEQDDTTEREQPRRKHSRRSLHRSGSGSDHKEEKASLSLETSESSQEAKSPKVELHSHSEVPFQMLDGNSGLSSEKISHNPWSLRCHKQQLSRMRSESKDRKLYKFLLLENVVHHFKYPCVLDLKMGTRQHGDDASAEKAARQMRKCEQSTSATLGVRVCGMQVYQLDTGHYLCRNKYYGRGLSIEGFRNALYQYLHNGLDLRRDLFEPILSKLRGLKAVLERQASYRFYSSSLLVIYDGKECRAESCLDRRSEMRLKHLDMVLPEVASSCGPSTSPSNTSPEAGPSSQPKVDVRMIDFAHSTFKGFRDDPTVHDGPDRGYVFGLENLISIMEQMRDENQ
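ADP-Glo luminescence measures ADP made by human IP6K1 during a 2 h RT reaction with ATP/IP6 (mix at 1.3 mM/130 uM); top library doses 57.5 and 19.1 uM final.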
SNCA viab count: counter-screen for SNCA expression inhibitors: cell viability; Potency, µM (doses to about 57.1 µM), inactives show at the highest dose activity change, negative = cytotoxicity, most hits filed as cytotoxic; actives 0.12% (n = 150,000); AID 1671193; HEK-293-SNCA-luc viability, GF-AFC fluorescence, 24 h;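 note: potency is the fitted concentration of half-maximal effect; 0% = DMSO-treated cells and -100% = medium-only wells without cells; nearly all actives have a fitted effect of over 30% in size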
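Cytotoxicity counterscreen: after 24 h compound treatment of genome-edited SNCA-luciferase HEK-293 cells, live-cell protease substrate GF-AFC read by fluorescence after 30 min; activity scaled between DMSO (0%) and medium-only (-100%), curves Hill-fitted.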
SNCA expr inhib: inhibitors of alpha-synuclein (SNCA) gene expression. HEK-293 SNCA-luciferase knock-in, luminescence, 24 h. Potency, µM (doses to about 57.2 µM), without a hit: top-dose activity change, negative = inhibition, hits mostly inhibitors. actives 0.17% (n = 140,000);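 note: potency is the fitted concentration of half-maximal effect; plate controls were DMSO cells for no effect and cell-free wells for full effect; nearly all actives have a fitted effect of over 45% in size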
KDM5B inhibitor: inhibitors of human KDM5B histone demethylase | actives 2.6% (n = 220,000) | Potency, µM (series often up to 57.7 µM), most hits filed as inhibitors | Q9UGL1 | KDM5B demethylase, FDH-coupled NADH fluorescence (FDH is formaldehyde dehydrogenase); note: potency is the fitted concentration of half-maximal effect; 0% is about no effect; nearly all actives have a fitted effect of over 70% in size
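Coupled FDH/NAD⁺ fluorescence readout. KDM5BΔAP 200 nM final; compound titration, 10 min RT preincubation; substrate mix 12.5 µM H3K4me3, 25 µM 2-OG, 50 µM Fe(II), 100 µM ascorbate, 0.25 mM NAD⁺, 0.25 U/mL FDH; ΔRFU over 30 min.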
* marks the source's active call; other numbers are inactive results; i = inactive; u = inconclusive; x = not tested or not shown; [ ] = another dose, or the depositor's remark. Most compounds without a hit are left out; they make up all but 3% or so of the library. Unless noted, calls come from the whole dose curve; as a rule, active = well fitted curve in the direction sought with a large enough effect; inconclusive = small, poorly fitted or top-dose-only effect, or another doubt; inactive = no such curve, though single readings can be large; an effect the other way counts as inactive or inconclusive.

SMILES | IP6K1 inh | SNCA viab count | SNCA expr inhib | KDM5B inhibitor
O=C1CC2(CCN(CC3CCCCC3)CC2)Oc2ccccc21 | 10 | -7%[87.6 µM] | 4%[87.6 µM] | 32µM*
N#Cc1ccc(CN2C[C@@H]3C[C@H]2C(=O)N(Cc2ccccc2)c2ccccc2O3)cc1 | -18 | -19%[87.6 µM] | -29%[87.6 µM] | 28µM*
Cn1ncc2c(C(=O)N3CCCC3)cc(-c3ccc([S+](C)(=O)[O-])cc3)nc21 | -8 | -15% | 11% | 89µM*
CC(O)c1cc2n(n1)CCN(Cc1cc(=O)n3nc(C4CC4)sc3n1)C2 (stereo not drawn) | -1 | 7% | -8% | 25µM*
CC(C)CNC(=O)C(=O)NCCc1c[nH]c2ccccc12 | x | x | x | i
Cn1ccnc1-c1ccc(N2CCC(C(O)Cc3ccccc3)CC2)nn1 (stereo not drawn) | 5 | -13% | -34% | 28µM*
COc1ccc(-c2ccc3c(c2)C(=O)N2CCN(C(=O)NC4CCCCC4)C[C@@H]2C(=O)N3)cc1 | 2 | 1% | 18% | u
CCOc1cc(-c2noc(-c3ncn4c3COC(c3ccc(F)cc3)C4)n2)ccc1OC (stereo not drawn) | -4 | -11% | -12% | u
COc1ccc2c(c1)CCN=C2C[C@H]1CN(C(=O)c2c(C)noc2C)CC[C@H]1CC(=O)O | 7 | 8% | -5% | 22µM*
CCOC(=O)[C@H]1C[C@]2(CCCCN(CCOC)C2=O)N(C(=O)Cc2cccs2)[C@H]1c1ccco1 | -6 | x | x | x
Cc1nc2scc(CC(=O)NCCC(C)C)n2c(=O)c1-c1cc(C)n(-c2ccccc2F)n1 | 6 | 5% | 23% | u
O=C(Cc1ccccc1)Nc1sc2c(c1C(=O)Nc1ccccc1Cl)CCCCC2 | -2 | 3% | -23% | i
CCOC(=O)c1cn(CC)nc1S(=O)(=O)N1CCOCC1 | x | x | x | i
COc1ccccc1-c1[nH]nc2ncc(-c3cccc(O)c3)nc12 | -5 | -24%[87.6 µM] | -6%[87.6 µM] | 35µM*
Cc1ccc(Cl)cc1Nc1ncncc1-c1nc(-c2ccccc2)no1 | -6 | 10% | -14% | 25µM*
CCOc1ccc(CC(=O)N2CCC3(CC2)N=C(c2ccc(Cl)cc2)NO3)cc1 | -13 | 8% | 6% | 16µM*
CC(=O)Nc1ccc(CN2CCn3c(nnc3C3CCNCC3)C2)cc1 | 4 | -28%[87.6 µM] | -1%[87.6 µM] | 13µM*
Cc1ccc(CN(Cc2ccco2)C(=O)c2oc3ccc(C)cc3c2C)cc1 | -12 | 21% | 20% | u
CCCN(C)C(=O)CC1COc2ccc(C(=O)NCCOC)cc2N1C (stereo not drawn) | 27 | -8% | -6% | 32µM*
COc1ccccc1OC(C)C(=O)N1CCN(CCc2ccccn2)CC1 (stereo not drawn) | -11 | -3% | 20µM* | i
CCN(CC)S(=O)(=O)c1cccc(NS(=O)(=O)c2ccc3ccccc3c2)c1 | x | x | x | i
COc1ccccc1CNC(=O)[C@H]1CCC[C@H]1NC(=O)c1ccncc1 | 17 | u | 0% | i
O=C(Nc1ccc(F)cc1)c1ccc2cc[nH]c2n1 | 6 | u | -34%[87.6 µM] | 112µM*
Cc1noc(C)c1-c1cc(-c2cccc(O)c2)cn2cncc12 | -24 | -5%[87.6 µM] | 16%[87.6 µM] | u
COCCC1(C(=O)O)CCN(c2ccnc3c(C(F)(F)F)cccc23)CC1 | 0 | 11% | 22% | i
SMILES | IP6K1 inh | SNCA viab count | SNCA expr inhib | KDM5B inhibitor
CCCCCNC(=O)Cc1csc2nc(C)c(-c3cc(C)n(-c4cc(F)ccc4C)n3)c(=O)n12 | 17 | -16% | 3% | 25µM*
COc1ccc(CCNC(=O)CCc2nnc(-c3cccc(OC(C)C)c3)[nH]c2=O)cc1 | -7 | 2% | 12% | i
C[C@H](C(=O)N1CCOCC1)C1CC[C@@]2(C)Cc3sc(-c4ccccc4)nc3[C@@H](C)[C@@H]2[C@H]1O (stereo partly drawn) | 0 | -7% | 3.2µM* | u
CCCNC(=O)c1c(C)oc2ccn(Cc3ccc(F)cc3)c(=O)c12 | 6 | -8% | -17% | i
COc1cccc(NC(=O)c2cc3c(N4CCSCC4)nc(C)cn3n2)c1 | 0 | -27% | -14% | 28µM*
Cc1cccc(C)c1NC(=O)Cn1ccn2nc3c(c2c1=O)CCCC3 | 1 | -2% | u | i
COCCNc1ccc(-c2noc([C@@H]3CCCN3Cc3ccncc3)n2)cn1 | 10 | -2%[87.6 µM] | 76%[87.6 µM] | 28µM*
COc1ccccc1CNC(=O)CCc1c(C)c2cc3c(C)c(C)oc3cc2oc1=O | -21 | -5% | -3% | i
Fc1cccc(OCc2cc(-c3ccccc3)on2)c1 | x | x | x | i
COCCNc1nc2c(S(=O)(=O)c3ccc(C(C)C)cc3)nnn2c2ccccc12 | 15 | 10% | -2% | u
c1cc(-c2noc([C@@H]3CCCN3C3CCC3)n2)cc(N2CCOCC2)n1 | -9 | -9%[87.6 µM] | 0%[87.6 µM] | 35µM*
CN1CCN(CCCNc2nccc(-c3ccccn3)n2)CC1 | -10 | -3% | 11% | 28µM*
O=C(NCCC1CCCCC1)C1CCCN(Cc2cccc(-c3ccsc3)c2)C1 (stereo not drawn) | 2 | x | x | x
O=C1NCC2(CCCN(C(=O)c3cnc4c(O)cccn4c3=O)C2)O1 (stereo not drawn) | -7 | 20% | -14% | 32µM*
COc1ccc(CNc2nccc(-c3c(C)nn(C)c3C)n2)cc1OC | 13 | -15% | -26% | u
CC1(c2ccccc2)N(Cc2ccc(O)cc2)C(=O)OC12CCN(C(=O)c1cccnc1)CC2 (stereo not drawn) | -3 | 5% | 11% | i
c1ccc2cc(-c3ccn[nH]3)ccc2c1 | x | x | x | i
CC(C)NC(=O)c1nc(-c2cccc(C(F)(F)F)c2)c2cnccn12 | 0 | 9% | -5% | 32µM*
COCCn1c2c(c(=O)n1-c1ccccc1)CCN(Cc1ccncc1Cl)C2 | 21 | -6%[87.6 µM] | -26%[87.6 µM] | 35µM*
NC(=O)C1(C(=O)NCc2nc(-c3cccc(F)c3)c(-c3ccccn3)[nH]2)CC1 | -6 | 1% | -14% | i
COC[C@@H]1CN(c2ncccn2)C[C@H]1C(=O)N(C)Cc1ccco1 | 17 | -15% | -12% | 18µM*
Cc1noc(-c2ccc3c(c2)OCO3)c1C(=O)NCCc1cccc(Cl)c1 | 15 | 7% | 43% | 28µM*
CCN(CC)c1ccc(C(=O)NCc2nnc3ccc(-c4ccc(OC)cc4)nn23)cc1 | 4 | -10% | 1% | i
COc1cc(-c2nccc3c(=O)cc(N4CCOCC4)oc23)ccn1 | -24 | -6%[87.6 µM] | 7%[87.6 µM] | 25µM*
CN1CCC(NC(=O)C2(C)CCCc3cnc(NCc4ccccc4)nc32)CC1 (stereo not drawn) | -8 | 8%[87.6 µM] | -6%[87.6 µM] | 22µM*
O=C(NC1CC1)c1nc(-c2cccc(F)c2)c2cnccn12 | 4 | 8%[87.6 µM] | -7%[87.6 µM] | i
CCOc1ccccc1CN1CCNC(=O)C1CC(=O)NCc1ccco1 (stereo not drawn) | -4 | 1% | -5% | u

Source: PubChem BioAssay
